Bioassay records: PubChem BioAssay, National Center for Advancing Translational Sciences (NCATS)
In the library only some 12% were active in any assay of this set; here they are far more common.
HP1b chromo inh: HTS for Inhibitors of HP1-beta Chromodomain Interactions with Methylated Histone Tails | AlphaScreen HP1-beta / biotin-H3K9me3 peptide binding | Potency, µM (highest dose often 114 µM), usual class: inhibitors | 390,000 compounds, 0.56% hits | AID 540317, 2011; further: nearly all actives have a fitted effect of over 70% in size
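Compound inhibition of the preformed complex between 50 nM HP1-beta and 50 nM biotinylated H3K9me3 peptide was read by AlphaScreen. Buffer was PBS pH 7.4 with 0.01% Tween-20. Incubations ran 30 min at room temperature, with 10 ug/mL donor/acceptor beads.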
JMJD2A Tudor inh: qHTS Assay for Inhibitors of JMJD2A-Tudor Domain. Lysine-specific demethylase 4A (Homo sapiens), O75164. AID 504339, 2011. AlphaScreen JMJD2A-Tudor / H3K4me3 peptide binding. Potency, µM (series often up to 114 µM), most hits filed as inhibitors. 390,000 compounds, 4.4% hits; further: nearly all actives have a fitted effect of over 50% in size
Target sequence (O75164 whole entry, looked up, the tested form may be a part): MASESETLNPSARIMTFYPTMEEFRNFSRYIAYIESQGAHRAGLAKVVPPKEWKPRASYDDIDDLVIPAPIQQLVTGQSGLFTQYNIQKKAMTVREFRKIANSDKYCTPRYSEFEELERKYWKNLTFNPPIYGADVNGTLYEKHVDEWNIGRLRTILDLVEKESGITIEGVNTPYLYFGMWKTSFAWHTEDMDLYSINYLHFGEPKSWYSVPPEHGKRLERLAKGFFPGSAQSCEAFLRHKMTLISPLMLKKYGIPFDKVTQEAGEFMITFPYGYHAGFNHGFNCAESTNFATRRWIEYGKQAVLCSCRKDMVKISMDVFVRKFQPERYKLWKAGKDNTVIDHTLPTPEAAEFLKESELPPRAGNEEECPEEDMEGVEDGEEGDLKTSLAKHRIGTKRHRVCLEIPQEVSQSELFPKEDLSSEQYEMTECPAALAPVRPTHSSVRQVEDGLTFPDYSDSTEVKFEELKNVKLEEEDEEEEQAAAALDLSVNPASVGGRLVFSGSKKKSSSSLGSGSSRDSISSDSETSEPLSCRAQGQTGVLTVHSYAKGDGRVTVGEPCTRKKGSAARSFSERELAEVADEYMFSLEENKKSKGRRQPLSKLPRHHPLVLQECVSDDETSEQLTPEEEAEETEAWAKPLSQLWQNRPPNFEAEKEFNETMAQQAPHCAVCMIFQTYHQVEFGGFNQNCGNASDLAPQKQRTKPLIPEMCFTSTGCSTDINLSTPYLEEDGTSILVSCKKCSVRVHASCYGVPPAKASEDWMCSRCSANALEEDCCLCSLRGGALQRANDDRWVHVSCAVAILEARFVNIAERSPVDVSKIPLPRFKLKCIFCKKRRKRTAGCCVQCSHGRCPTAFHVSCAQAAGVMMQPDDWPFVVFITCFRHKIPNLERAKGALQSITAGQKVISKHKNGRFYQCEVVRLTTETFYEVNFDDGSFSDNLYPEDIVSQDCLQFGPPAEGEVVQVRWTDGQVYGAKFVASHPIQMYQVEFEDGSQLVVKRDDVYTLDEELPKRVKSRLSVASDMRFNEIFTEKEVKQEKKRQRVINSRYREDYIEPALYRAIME
BAZ2B inh: qHTS Assay for Inhibitors of BAZ2B; Bromodomain adjacent to zinc finger domain protein 2B (Homo sapiens), Q9UIF8; AlphaScreen BAZ2B-H3K14Ac peptide displacement; Potency, µM (doses to about 114 µM), actives largely listed as inhibitors; 360,000 compounds, 4.4% hits; further: nearly all actives have a fitted effect of over 60% in size
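AlphaScreen luminescence quantifies BAZ2B engagement of H3K14Ac peptide; the protein and biotinylated peptide are both at 50 nM final, buffer PBS pH 7.4 with 0.01% Tween-20, all steps at room temperature.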
Sfp PPTase inh: qHTS Assay for Inhibitors of Bacillus subtilis Sfp phosphopantetheinyl transferase (PPTase) | Biochemical Sfp PPTase activity, qHTS | Potency, µM, most hits filed as inhibitors | 310,000 compounds, 3.5% hits;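 further: the enzyme is Sfp with the accession as filed and its product quenches rhodamine fluorescence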
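With Hepes-Na pH 7.6 buffer containing 10 mM MgCl2, Sfp (15 nM) modified BHQ-2-YbbR (12.5 uM) using rhodamine-CoA (5 uM). Two reads 30 minutes apart at 525/598 nm yielded each well's rate.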
G9a block: qHTS Assay for Inhibitors of Histone Lysine Methyltransferase G9a; 350,000 compounds, 8.8% hits; Histone-lysine N-methyltransferase EHMT2 (Homo sapiens), Q96KQ7; G9a H3K9 monomethylation, AlphaScreen, 2 h; Potency, µM (doses to about 102 µM), most hits filed as inhibitors; further: nearly all actives have a fitted effect of over 75% in size
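Enzyme 20 nM + cpd, 15 min RT; add b-H3K9 pep 500 nM / SAM 20 uM; 2 h RT; anti-H3K9me1 Ab 0.5 ug/mL + SA donor / anti-rabbit acceptor beads 20 ug/mL each, 10 min; AlphaScreen read.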
Each line names hits and unclear results; the compound was inactive in the other large screens; ! = not active in a repeat. The call rests on the fitted dose curve; in most records, active means well fitted curve in the direction sought with a large enough effect; inconclusive means small, poorly fitted or top-dose-only effect, or another doubt; inactive means no such curve, though single readings can be large; an effect the other way counts as inactive or inconclusive.

CC(=O)NC1C(c2nc3ccccc3s2)=C(c2ccccc2)C(=O)N1c1ccc(C)cc1 (centres undefined)	HP1b chromo inh inconclusive, JMJD2A Tudor inh inconclusive, G9a block 50µM
COc1ccc(NC(=O)N2CCCC3(CCN(C(=O)c4cc(C(F)(F)F)cc(C(F)(F)F)c4)CC3)C2)cc1	none (no result: HP1b chromo inh, JMJD2A Tudor inh, BAZ2B inh)
CNc1oc(Cc2ccccc2)nc1S(=O)(=O)c1ccc(Cl)cc1	JMJD2A Tudor inh inconclusive, G9a block 25.1µM
COc1ccc(Br)cc1CNC(=O)CCSCc1ccc(C)cc1	none (no result: Sfp PPTase inh)
CC(C)CCn1c(=O)c2ccccc2n2c(CCl)nnc12	none
Cc1cccc(C(c2sc3nc(-c4ccco4)nn3c2O)N2CCOCC2)c1 (centres undefined)	none (no result: Sfp PPTase inh)
CCCC(c1nnnn1C1CCCC1)N1CCN(c2ccccc2F)CC1 (centres undefined)	G9a block 50µM
OC(CN1CCNCC1)Cn1c2ccccc2c2ccccc21 (centres undefined)	G9a block 50µM
Cc1ccccc1NC(=O)Cc1nc(COC(=O)c2ccccn2)cs1	G9a block 50.1µM (no result: Sfp PPTase inh)
Cc1cc(/C=C2/C(=O)NN(c3ccccc3)C2=O)c(C)n1-c1ccc(O)cc1	HP1b chromo inh inconclusive
O=C(c1cccc(F)c1)N1CCC[C@@]2(CCN(Cc3ccncc3)C2)C1	none (no result: HP1b chromo inh, JMJD2A Tudor inh, BAZ2B inh)
N#CC1=C2SCC(O)(c3ccccc3)N2C(=O)CC1c1cccs1 (centres undefined)	BAZ2B inh inconclusive, Sfp PPTase inh 17.8µM, G9a block 50.1µM
COc1ccc(NC(=O)C(CCCCNC(=O)OC(C)(C)C)NC(=O)OCc2ccccc2)cc1 (centres undefined)	JMJD2A Tudor inh inconclusive, BAZ2B inh inconclusive, G9a block 3.5µM
CC1CCN(C2CCN(C(=O)c3ccccc3F)CC2)CC1	HP1b chromo inh inconclusive, JMJD2A Tudor inh 0.891µM, BAZ2B inh inconclusive, G9a block 28.2µM
Cc1ccc(/C=N/NC(=O)Cn2nc(C)c([N+](=O)[O-])c2C)o1	Sfp PPTase inh 45µM, G9a block 50µM
COc1cccc(-n2c(SCC(N)=O)nc3c(oc4ccccc43)c2=O)c1	none (no result: Sfp PPTase inh)
Cc1ccc(NC(=O)c2ncn[nH]2)cc1	BAZ2B inh 50µM
c1ccc(-c2nn3c(Cn4cnc5ccccc54)nnc3s2)cc1	HP1b chromo inh inconclusive, Sfp PPTase inh 10µM, G9a block 1.3µM
Cn1c(/C=C/c2ccccc2)nc2ccccc21	none
CC(C)c1cccc(C(C)C)c1NC1=NS(=O)(=O)c2ccccc21	none (no result: Sfp PPTase inh)
Cc1cc(Br)ccc1NC(=S)Nc1cccc([N+](=O)[O-])c1	Sfp PPTase inh inconclusive, G9a block 45µM
COc1ccc2nc(SCCN(C)C)[nH]c2c1	HP1b chromo inh inconclusive, BAZ2B inh 50µM, G9a block inconclusive
O=C(CCCN1C(=O)/C(=C/c2ccccc2Cl)SC1=S)N1CCCC1	HP1b chromo inh inconclusive, JMJD2A Tudor inh 14.1µM, BAZ2B inh 14.1µM, Sfp PPTase inh inconclusive
CCCCOc1ccc(CN2CCSCC2)cc1	HP1b chromo inh inconclusive, JMJD2A Tudor inh 28µM (no result: G9a block)
O=C(C1CCN(Cc2ccc(F)cc2)CC1)N1CCN(C/C=C/c2ccccc2)CC1	HP1b chromo inh inconclusive, JMJD2A Tudor inh 20µM, BAZ2B inh 50.1µM, G9a block 50.1µM
Cc1ccc(NC(=O)Cn2c(O)c(N=NC(N)=S)c3ccccc32)cc1	none
Cc1ccc(-c2nnn3c2nc(NCCc2ccccc2)c2ccccc23)cc1	none (no result: Sfp PPTase inh)
COc1cc(C2/C(=C(\O)c3cc(C)ccc3C)C(=O)C(=O)N2CCN(C)C)ccc1O (centres undefined)	G9a block 50.1µM
CCOc1ccccc1NC(=O)C(NCCN(C)C)c1ccccc1 (centres undefined)	JMJD2A Tudor inh 22µM, BAZ2B inh 50µM, Sfp PPTase inh 79µM, G9a block 10µM
COc1cccc(C2CC(=O)Nc3cc4c(cc32)OCCO4)c1OC(C)C (centres undefined)	HP1b chromo inh inconclusive, JMJD2A Tudor inh inconclusive, G9a block 44.7µM
Cc1cc(CNCCN(C)C)c(C)n1-c1cc(S(=O)(=O)N2CCOCC2)ccc1N1CCCC1	JMJD2A Tudor inh 8.9µM (no result: BAZ2B inh, Sfp PPTase inh, G9a block)
COc1ccc(C(=O)n2nc(-c3cccnc3)nc2NCc2ccccc2)cc1OC	none (no result: Sfp PPTase inh)
COc1cc(C(=O)N2CCN(Cc3ccccc3C(F)(F)F)CC2)cc(OC)c1OC	HP1b chromo inh inconclusive, JMJD2A Tudor inh 20µM, BAZ2B inh 32µM, Sfp PPTase inh inconclusive, G9a block inconclusive
O=C(COc1ccc(F)cc1)Nc1ccc(S(=O)(=O)N(Cc2ccccc2)c2ccccc2)cc1	none (no result: Sfp PPTase inh)
COc1ccc(Cl)cc1S(=O)(=O)n1nnc2ccccc21	BAZ2B inh inconclusive, G9a block 50.1µM
N#Cc1c(-c2cccc(Br)c2)cc(-c2ccco2)[nH]c1=O	JMJD2A Tudor inh inconclusive, BAZ2B inh 44.7µM, Sfp PPTase inh inconclusive, G9a block 11.2µM
Cc1ccc(-c2[nH]nc3c2C(C)C(C#N)=C(N)O3)cc1 (centres undefined)	none
COc1ccccc1CNc1cc(-c2c(C)noc2C)ncn1	none (no result: HP1b chromo inh, JMJD2A Tudor inh, BAZ2B inh)
CCCCNS(=O)(=O)c1cc(-c2nn(C)c(=O)c3ccccc23)ccc1C	BAZ2B inh inconclusive
O=C(CSc1nnc(-c2ccccc2)c(-c2ccccc2)n1)NCc1ccco1	HP1b chromo inh inconclusive, BAZ2B inh inconclusive, Sfp PPTase inh inconclusive
Cc1ccc(N=Cc2c(O)ccc3ccccc23)cc1F	JMJD2A Tudor inh 56µM, G9a block 1.3µM
COc1ccc(C(=O)COC(=O)c2ccc(Cl)nc2)cc1OC	G9a block inconclusive (no result: Sfp PPTase inh)
Cc1ccc(NC(=S)NCC2CCCO2)cc1 (centres undefined)	none
Cc1cc(-c2csc(N)n2)c(C)n1Cc1ccco1	JMJD2A Tudor inh inconclusive, BAZ2B inh inconclusive, Sfp PPTase inh 50µM, G9a block 18µM
CC(C)(C)c1ccc(S(=O)(=O)Nc2ccccn2)cc1	none (no result: G9a block)
CCC(CC)(CC(=O)Nc1cccc(/C=C/c2nc(C3CCC3)cs2)c1)C(=O)O	none (no result: HP1b chromo inh, JMJD2A Tudor inh, BAZ2B inh)
Cc1cc(NC(=O)COc2ccccc2C)ccc1NC(=O)c1cccs1	G9a block 79µM
COc1ccc(CNC(=O)c2cnc(C)cn2)cc1	BAZ2B inh 50.1µM
CCOc1cc(CNc2ccc3c(c2)OCCO3)cc(Br)c1OCC	JMJD2A Tudor inh 44.7µM, BAZ2B inh 25.1µM (no result: G9a block)
CCc1ccc(OCCSc2nc(-c3cccc(C)c3)nc3cc(=O)[nH]n23)cc1	none (no result: Sfp PPTase inh)
O=C(O)c1ccc(S(=O)(=O)N[C@H](Cc2ccc(C(F)(F)F)cc2)C(=O)O)cc1	BAZ2B inh inconclusive (no result: HP1b chromo inh)
CC(=O)c1cc(-c2ccccc2)n(CCC(=O)NC2CCCC2)c1C	BAZ2B inh 50.1µM
COc1ccc2c(c1)CCC1C2=NN(/C(C)=C\C(C)=O)C1c1ccc(F)cc1 (centres undefined)	JMJD2A Tudor inh 14µM, Sfp PPTase inh 45µM, G9a block 16µM
C=CCOc1ccc(C2C(C(=O)c3ccc(C)o3)=C(O)C(=O)N2Cc2cccnc2)cc1 (centres undefined)	JMJD2A Tudor inh inconclusive, G9a block 40µM
N#Cc1c(C(F)(F)F)cc(-c2ccco2)nc1SCc1ccncc1	G9a block inconclusive
CCc1ccccc1NC(=O)CNC(=O)CNC(=O)c1cccs1	none (no result: Sfp PPTase inh)
